High-throughput results as filed in PubChem BioAssay.
DRD3 antagonist: qHTS of D3 Dopamine Receptor Antagonist: qHTS | D(3) dopamine receptor (Homo sapiens), P35462 | D3R cells, DiscoveRx beta-arrestin luminescence, antagonist mode; hits give low values | max response, negative = inhibition, % | 360,000 compounds, 2.5% hits | AID 652054, 2013; in the data active = max response below about -50%; inconclusive = no clear call, values can overlap the other calls; also: % is scaled to controls: 0 for no effect and ±100 for the full control effect
Target sequence (P35462 whole entry, looked up): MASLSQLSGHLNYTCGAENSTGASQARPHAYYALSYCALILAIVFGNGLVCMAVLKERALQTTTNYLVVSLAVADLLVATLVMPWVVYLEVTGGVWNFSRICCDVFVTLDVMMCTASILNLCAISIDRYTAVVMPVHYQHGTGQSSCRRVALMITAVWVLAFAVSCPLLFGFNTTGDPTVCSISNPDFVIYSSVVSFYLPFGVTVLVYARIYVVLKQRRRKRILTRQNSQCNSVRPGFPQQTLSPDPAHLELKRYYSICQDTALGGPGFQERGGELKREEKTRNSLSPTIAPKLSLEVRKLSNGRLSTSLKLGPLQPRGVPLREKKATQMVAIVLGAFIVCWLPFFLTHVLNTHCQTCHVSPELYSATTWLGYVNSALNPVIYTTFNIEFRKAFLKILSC
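Cells expressing the human receptor were seeded at 1500 cells/well, incubated overnight at 37 degrees C in 5% CO2, then exposed to library compounds with dopamine controls for 90 minutes at 37 degrees C before luminescent detection.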
D1 agonist: Allosteric Agonists of the Human D1 Dopamine Receptor: qHTS; D(1A) dopamine receptor (Homo sapiens), P21728; 360,000 compounds, 1% hits; activation, % at 2 µM; HEK293 T-REx D1 cells, calcium flux, agonist mode; in the data active = activation above about 30%; also: 0% is about no effect
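Agonism was scored from calcium flux recorded over 180 s (1 read/s) after pintool compound addition, following a 10-cycle baseline. Cells were inducible force-coupled HEK293 TREx D1, plated overnight at 30 C and loaded with no-wash calcium dye.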
D1 antagonist: Antagonist of Human D 1 Dopamine Receptor: qHTS | HEK293 TREx D1 cells, calcium flux, dopamine EC80; hits give low values | activity change, negative = inhibition, % at 10 µM | 360,000 compounds, 3.2% hits | D(1A) dopamine receptor (Homo sapiens), P21728; in the data active = activity change below about -30%; also: % is scaled to controls: 0 for no effect and ±100 for the full control effect
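Tetracycline-induced HEK293 Trex D1 cells, force-coupled to calcium, dye-loaded; compounds added and read 180 s, then EC80 dopamine added and calcium flux tracked kinetically another 180 s.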
DRD3 agonist: qHTS of D3 Dopamine Receptor Agonist: qHTS. AID 652048, 2013. 410,000 compounds, 0.58% hits. max activation, %. D3R DiscoveRx beta-arrestin cells, luminescence, 90 min; in the data active = max activation above about 30%; also: 0% is about no effect
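Agonist mode: compounds and dopamine controls were applied to plated cells for 90 min at 37 degrees C after an overnight attachment at 1500 cells/well. Luminescent read-out followed 30 - 60 minutes at room temperature with DiscoveRx detection reagent.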
D1 PAM: Potentiators of Human D1 Dopamine Receptor: qHTS; D(1A) dopamine receptor (Homo sapiens), P21728; HEK293 TREx D1 cells, calcium flux, dopamine EC20 potentiation; potentiation, % at 10 µM; 360,000 compounds, 0.036% hits; AID 504651, 2011; in the data active = potentiation above about 30%; also: 0% is about no effect
ERG Ets-DNA blk: qHTS for Small Molecule Inhibitors of the ERG Ets/DNA interaction | Transcriptional regulator ERG (Homo sapiens), P11308 | fluorescence polarization, His-ERG Ets domain / labelled DNA | Potency, µM (doses to about 76.9 µM), for inactives: at the highest dose FP activity, negative = inhibition, usual class: inhibitors | 370,000 compounds, 0.028% hits | AID 624246, 2012; active = well fitted inhibition curve with a large enough effect in the polarisation, with a control signal flat; inconclusive = small, poorly fitted or top-dose-only effect, or effect the other way, or a change in a side signal; inactive = no such curve, though single readings can be large or run the other way; the % refers to the polarisation;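 also: polarization taken with two DNA probes labelled with fluorescein and Texas red; potency is read from the fitted curve at half-maximal effect; % of control where 0% means no effect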
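His-tagged ERG Ets domain (1 uM in the protein solution; 300mM KCl, 50mM Tris-HCl, 1mM EDTA, 1mM DTT, pH 7.5) received compound, then a probe mix of 5 nM fluorescein-DNA and 100nM Texas-615-DNA. Fluorescence polarization was read for both dyes.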
* marks the source's active call; other numbers are inactive results; ? = inconclusive; · = no result given; [ ] = remark or other dose. Sampled rows, rich in hits. Any-hit rate of the full collection: about 6.1%.

SMILES | DRD3 antagonist | D1 agonist | D1 antagonist | DRD3 agonist | D1 PAM | ERG Ets-DNA blk
N#C/C(=C/c1ccc(N2CCOCC2)o1)C(=O)NC1CCCCC1 | -15 | 113* | -5 | -8 | -5 | 5%
O=C(CSc1nnc(COc2ccccc2)n1-c1ccccc1)c1cccs1 | 3 | 6 | -23 | -10 | 1 | 2%
COc1cc(O)c(/C=N/NC(=O)c2ccncc2)c(OC)c1[N+](=O)[O-] | 28 | 3 | 1 | 5 | -4 | -8%
CCOc1ccc(-c2nc(CSCC(=O)NC3CCN(Cc4ccccc4)CC3)c(C)o2)cc1 | -117* | · | · | -5 | · | ·
COc1cc(NC(=O)Nc2cccc([N+](=O)[O-])c2)cc(OC)c1 | 1 | 13 | · | -1 | -8 | 1%
Cc1ccc(-c2cc3ccccc3nc2N)cc1 | 18 | 6 | -98* | 1 | -27 | 3%
O=[N+]([O-])c1ccc(Nc2ccccc2)c2nonc12 | -24 | 18 | -23 | -7 | 1 | 3%
Nc1ccc(N=Nc2ccccc2)c2cccnc12 | -26 | 2 | -7 | -10 | 12 | 1%
CN(CCOc1cccc2ccccc12)Cc1ccccc1 | -76* | 5 | 13 | -10 | 3 | 1%
C=CCn1c2ccccc2c2nnc(SCC(=O)OC)nc21 | -23 | · | · | 0 | · | ·
O=C(CSc1cccc[n+]1[O-])Nc1cc(Cl)ccc1[N+](=O)[O-] | 22 | · | · | 2 | · | 13%
Oc1ccc(N=Nc2n[nH]c(-c3ccc(Br)cc3)n2)cc1 | -4 | 1 | -39* | -5 | 6 | -10%
CSc1ncccc1C(=O)Nc1ccc(S(=O)(=O)NC2=NCCCCC2)cc1 | 15 | 3 | -54* | 20 | -4 | 5%
COc1cccc2sc(N(CCCN(C)C)C(=O)c3ccc(S(=O)(=O)N4CCCc5ccccc54)cc3)nc12 | -23 | 39* | -13 | -19 | -1 | -6%
Cc1oc(-c2cccc(Cl)c2)nc1CN1CCC(C(=O)NCc2ccc(F)cc2)CC1 | · | 54* | -17 | -16 | -3 | 1%
CCOc1ccc(C(=O)CN2CCN(S(=O)(=O)c3ccc(Cl)cc3)CC2)cc1 | -57* | 0 | -14 | -8 | 7 | 0%
CCOC(=O)C1CCN(C(=O)CCn2c(=O)[nH]c3ccccc3c2=O)CC1 | -15 | 1 | -6 | 1 | 3 | -2%
O=C1Nc2ccc(S(=O)(=O)NCCCO)c3cccc1c23 | -22 | 4 | 3 | 1 | 9 | -10%
CCOc1ccc(CCNC(=O)COC(=O)c2ccc(C)c([N+](=O)[O-])c2)cc1OCC | 11 | 3 | -47* | 6 | 0 | -1%
COc1cc(OC)cc(C(=O)N2CCC(N3CCN(c4ccccc4OC)CC3)CC2)c1 | -53* | -1 | 2 | 0 | -4 | 10%
CC(=O)c1ccc(NC(=S)N2CCN(c3cccc(Cl)c3)CC2)cc1 | -2 | 5 | · | -3 | -7 | 5%
O=C(Nc1ccc(Oc2cccnc2)cc1)C1CCN(Cc2ccc(F)cc2)CC1 | -11 | 36* | -25 | -26 | -3 | 0%
Cc1cc(NC(=O)CCCS(=O)(=O)c2nc(-c3cccs3)cc(C(F)(F)F)n2)no1 | -106* | 6 | -2 | -11 | -7 | -1%
COCCNC(=O)C1CCCN(Cc2ccc(Cl)cc2)CC1 (stereo not drawn) | -8 | · | · | -8 | · | ·
COc1ccc(NC(=O)C(CC(=O)O)C(C)c2ccccc2)cc1 (stereo not drawn) | 10 | 7 | -39* | 6 | 5 | 8%
